Results: PubChem BioAssay (NCATS)
Values joined by “and” are separate entries in the source; they are usually repeats but may differ in a detail not shown here. Identical values can stand only once. Inconclusive results are not listed. Active and inactive are the calls of the source. Calls come from the whole dose curve; as a rule, active = well fitted curve in the direction sought with a large enough effect; inconclusive = small, poorly fitted or top-dose-only effect, or another doubt; inactive = no such curve, though single readings can be large; an effect the other way counts as inactive or inconclusive.

Tests used:
[1] = tested on: HaCat; assay: Cytotoxic Profiling of Annotated Libraries Using Quantitative High-Throughput Screening (AID 1296008); settings: Five cell lines viability, CellTiter-Glo ATP luminescence, 48-72 h; max response: hits give low values; note: nearly all actives have a fitted effect of over 60% in size
Summary of the method: (§1)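 Cytotoxicity was measured as CellTiter-Glo ATP luminescence, read after 10 min at room temperature. Compound treatment of the cells lasted 48 or 72 hr at 37 degrees Celsius in a qHTS format.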

[2] = tested on: KB-3-1; assay: as above; settings: Five cell lines viability, CellTiter-Glo ATP luminescence, 48-72 h; max response: hits give low values
Summary of the method: as §1

[3] = tested on: NIH3T3; assay: as above; settings: Five cell lines viability, CellTiter-Glo ATP luminescence, 48-72 h; max response: hits give low values
Summary of the method: as §1

[4] = tested on: HACAT; assay: qHTS assay to identify novel small-molecules to repurpose for Merkel cell carcinoma treatment (AID 1296009); settings: MCC and control cell lines, CellTiter-Glo viability, 72 h; at 44.8 µM (top of the series) unless noted; note: nearly all actives have a fitted effect of over 60% in size
Summary of the method: (§2)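 Cell viability measured by CellTiter-Glo following 72 hr compound treatment at 37 degree celsius, with NPC and MIPE libraries tested in 8- and 11-point concentration series.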

[5] = tested on: MCC-13; assay: as above; settings: MCC and control cell lines, CellTiter-Glo viability, 72 h; series mostly up to 46 µM
Summary of the method: as §2

[6] = tested on: MCC-26; assay: as above; settings: MCC and control cell lines, CellTiter-Glo viability, 72 h; series mostly up to 46 µM
Summary of the method: as §2

[7] = tested on: MKL-1; assay: as above; settings: MCC and control cell lines, CellTiter-Glo viability, 72 h; series mostly up to 46 µM
Summary of the method: as §2

[8] = tested on: MKL-2; assay: as above; settings: MCC and control cell lines, CellTiter-Glo viability, 72 h; series mostly up to 46 µM
Summary of the method: as §2

[9] = tested on: UISO; assay: as above; settings: MCC and control cell lines, CellTiter-Glo viability, 72 h; series mostly up to 46 µM
Summary of the method: as §2

[10] = tested on: WaGa; assay: as above; settings: MCC and control cell lines, CellTiter-Glo viability, 72 h; series mostly up to 46 µM
Summary of the method: as §2

[11] = tested on: C33A; assay: Primary qHTS to identify gynecologic anti-cancer compounds using libraries of approved drugs and bioactive compounds (AID 1345084); settings: Gynecologic cancer cell panel viability, ATPlite luminescence, 48 h; series mostly up to 57.5 µM; note: nearly all actives have a fitted effect of over 55% in size
Summary of the method: (§3)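 Five-concentration response, 48 h; readout is ATP-driven luciferase luminescence.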

[12] = tested on: CAOV3; assay: as above; settings: Gynecologic cancer cell panel viability, ATPlite luminescence, 48 h; series mostly up to 57.5 µM
Summary of the method: as §3

[13] = tested on: CASKI; assay: as above; settings: Gynecologic cancer cell panel viability, ATPlite luminescence, 48 h; series mostly up to 57.5 µM
Summary of the method: as §3

[14] = tested on: Es-2; assay: as above; settings: Gynecologic cancer cell panel viability, ATPlite luminescence, 48 h; series mostly up to 57.5 µM
Summary of the method: as §3

[15] = tested on: HeLa; assay: as above; settings: Gynecologic cancer cell panel viability, ATPlite luminescence, 48 h; series mostly up to 57.5 µM
Summary of the method: as §3

[16] = tested on: Hek293T; assay: as above; settings: Gynecologic cancer cell panel viability, ATPlite luminescence, 48 h, control line for the selectivity index; series mostly up to 57.5 µM
Summary of the method: as §3

[17] = tested on: JEG-3; assay: as above; settings: Gynecologic cancer cell panel viability, ATPlite luminescence, 48 h; series mostly up to 57.5 µM
Summary of the method: as §3

[18] = tested on: HEK293T; assay: qHTS assay to identify novel small-molecules to repurpose for Merkel cell carcinoma treatment (AID 1296009); settings: MCC and control cell lines, CellTiter-Glo viability, 72 h; at 44.8 µM (top of the series) unless noted; note: nearly all actives have a fitted effect of over 60% in size
Summary of the method: as §2

[19] = tested on: NIH3T3; assay: as above; settings: MCC and control cell lines, CellTiter-Glo viability, 72 h; at 44.8 µM (top of the series) unless noted
Summary of the method: as §2
% is set by controls: 0 for no effect and ±100 for the full control effect.

CC(N[C@H]1C[C@H]1c1ccccc1)c1ccc2c(c1)OCCO2 (stereo partly specified)
inactive: outcome [1] | max response [2] 2.53% and -2.54% | max response [3] 4.85% and -28.5% | outcome [4] | Potency [5] | Potency [6] | Potency [7] | Potency [8] | Potency [9] | Potency [10] | Potency [11] | Potency [12] | Potency [13] | Potency [14] | Potency [15] | Potency [16] | Potency [17]

C=CC(=O)NCNC(=O)C=C
inactive: max response [1] -16.1% | max response [2] 1.85% | max response [3] -14.2% | outcome [18] inactive [at 92 µM] | Potency [5] | Potency [6] | Potency [7] | Potency [9] | Potency [11] | Potency [12] | Potency [13] | Potency [14] | Potency [15] | Potency [16] | Potency [17]

OCCCBr
inactive: max response [1] -13% | max response [2] -26.3% | max response [3] -4.76% | outcome [18] inactive [at 92 µM] | Potency [5] | Potency [6] | Potency [7] | Potency [8] | Potency [9] | Potency [10] | Potency [11] | Potency [12] | Potency [13] | Potency [14] | Potency [15] | Potency [16] | Potency [17]

O=C(O)CNC(=O)c1c(O)c2ccccc2n(Cc2ccccc2)c1=O
inactive: outcome [1] | max response [2] 5.38% and 7.42% | max response [3] -11% and 0.668% | outcome [4] | outcome [18] | Potency [5] | Potency [6] | Potency [7] | Potency [8] | Potency [9] | Potency [10] | Potency [11] | Potency [12] | Potency [13] | Potency [14] | Potency [15] | Potency [16]

O=[N+]([O-])c1cc([N+](=O)[O-])c2ccccc2c1
inactive: outcome [1] | max response [2] -6.84% | max response [3] 4.23% | outcome [4] inactive [at 92 µM] | Potency [5] | Potency [6] | Potency [7] | Potency [8] | Potency [12] | Potency [13] | Potency [14] | Potency [16] | Potency [17]

O=[N+]([O-])/N=C1\NCCN1Cc1ccc(Cl)nc1
inactive: max response [1] -1.41% | max response [2] 6.99% and -6.61% | max response [3] -2.1% | outcome [18] | Potency [5] | Potency [6] | Potency [7] | Potency [8] | Potency [9] | Potency [10] | Potency [11] | Potency [12] | Potency [13] | Potency [14] | Potency [15] | Potency [16] | Potency [17]

CN(C)[C@@H]1C(=O)C(C(N)=O)=C(O)[C@@]2(O)C(=O)C3=C(O)c4c(O)cccc4[C@@](C)(O)[C@H]3[C@H](O)[C@@H]12
inactive: outcome [1] | max response [2] -7.87% and 0.265% and -1.24% | max response [3] 4.97% | outcome [4] | outcome [18] | Potency [5] | Potency [6] | Potency [7] | Potency [8] | Potency [9] | Potency [10]

CCC(=O)OC1CCC2C3CCC4=CC(=O)CC[C@@]4(C)C3CC[C@]12C (stereo partly specified)
inactive: outcome [1] | outcome [2] | max response [3] 4.81% | outcome [4] | outcome [18] | Potency [5] | Potency [6] | Potency [7] | Potency [8] | Potency [9] | Potency [10]

O=[N+]([O-])c1c(Cl)c(Cl)cc(Cl)c1Cl
inactive: outcome [1] | max response [2] -18.1% | outcome [3] | outcome [4] inactive [at 92 µM] | Potency [5] | Potency [6] | Potency [7] | Potency [8] | outcome [19] inactive [at 92 µM] | Potency [9] | Potency [10] | Potency [11] | Potency [12] | Potency [13] | Potency [14] | Potency [15] | Potency [16] | Potency [17]

C=C1C[C@H]2[C@H]3CCC(=O)[C@@]3(C)CC[C@@H]2[C@@]2(C)C=CC(=O)C=C12
inactive: outcome [1] | max response [2] 8.58% | max response [3] -14.2% | outcome [4] | Potency [5] | Potency [6] | Potency [7] | Potency [9]

O=C(O)COc1ccccc1
inactive: outcome [1] | max response [2] -13.1% | max response [3] -0.908% | outcome [4] | Potency [5] | Potency [6] | Potency [7] | Potency [8] | Potency [9] | Potency [10] | Potency [11] | Potency [12] | Potency [13] | Potency [14] | Potency [15] | Potency [16] | Potency [17]

CCCC[N+]1(C)[C@H]2CC(OC(=O)[C@H](CO)c3ccccc3)C[C@H]1[C@H]1O[C@H]12 (stereo partly specified)
inactive: outcome [1] | max response [2] -2.74% | max response [3] -3.27% | outcome [4] | Potency [5] | Potency [6] | Potency [7] | Potency [8] | Potency [9] | Potency [10]

NC1CC1c1ccccc1 (stereo unspecified)
inactive: max response [1] -2.49% | max response [2] 5.36% | max response [3] -3.94% | outcome [18] | Potency [5] | Potency [6] | Potency [7] | Potency [8] | Potency [9] | Potency [10]

CSCC[C@@H](NC(=O)[C@@H](Cc1ccccc1)NC(=O)CNC(=O)CNC(=O)[C@@H](N)Cc1ccc(O)cc1)C(=O)O
inactive: outcome [1] | max response [2] 3.04% | max response [3] 2.68% | outcome [4] | Potency [5] | Potency [6] | Potency [7] | Potency [8] | Potency [9] | Potency [10]

CCOC(=O)c1c(C(C#N)=CN)c2ccc(Cl)c(Cl)c2n1C
inactive: outcome [1] | max response [2] -3.02% | max response [3] 2.89% | outcome [4] | Potency [5] | Potency [6] | Potency [7] | Potency [8] | Potency [9] | Potency [10]
